According to PubChem BioAssay (NCI):
This is part of a sample that, as a whole, favours compounds with a hit. Of some 79,000 tested, about 15% had one in any assay. Unmarked numbers belong to inactive results. The source made the active and inactive calls. Cut-off read from the data, not from the text of the source: active = growth inhibition above about 70%; inactive = the rest.

Tests used:
[1] = NCI Yeast Anticancer Drug Screen. Data for the rad52 strain (AID 147);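 note: 0% = growth of vehicle-treated control cultures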; settings: S. cerevisiae rad52 mutant growth inhibition, active compounds read high
Outline: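 Genetically altered yeast (DNA damage repair defect) treated with compound; inhibition calculated relative to vehicle.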

[2] = NCI Yeast Anticancer Drug Screen. Data for the wt1 strain (AID 149);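 note: 0% = growth of vehicle-treated wt1 cultures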; settings: S. cerevisiae wt1 strain (SPY 50644) growth inhibition, active compounds read high
Outline: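 Growth inhibition read against vehicle controls after compound exposure of the wt1 yeast strain.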

[3] = NCI Yeast Anticancer Drug Screen. Data for the rad50EPP+ strain (AID 151);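 note: 0% = growth of vehicle-treated control cultures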; settings: S. cerevisiae rad50 mutant strain, active compounds read high
Outline: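 Strain rad50EPP+; compound exposure; % growth inhibition vs vehicle.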

[4] = NCI Yeast Anticancer Drug Screen. Data for the mgt1 strain (AID 153); settings: S. cerevisiae mgt1 mutant growth inhibition, active compounds read high
Outline: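 Read-out: yeast growth inhibition vs vehicle control. Strain mgt1, drawn from a panel altered in DNA damage repair or cell cycle control.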

[5] = NCI Yeast Anticancer Drug Screen. Data for the rad50 strain (AID 155);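 note: 0% = growth of vehicle-only cultures of the same strain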; settings: S. cerevisiae rad50 strain growth inhibition, active compounds read high
Outline: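 Readout: growth inhibition relative to vehicle-treated cultures. Compound exposure was carried out in a genetically defined yeast strain deficient in DNA damage repair.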

[6] = NCI Yeast Anticancer Drug Screen. Data for the mec2-1 strain (AID 157); settings: S. cerevisiae mec2-1 strain, active compounds read high
Outline: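 Cells of the genetically defined mec2-1 yeast strain are incubated with test compound. Inhibition of growth is calculated against vehicle-treated controls.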

[7] = NCI Yeast Anticancer Drug Screen. Data for the rad14 strain (AID 159);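 note: 0% = growth of vehicle-treated control cultures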; settings: S. cerevisiae rad14 strain growth inhibition, active compounds read high
Outline: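 Growth inhibition vs vehicle controls; genetically altered yeast strain (DNA damage repair defect) treated with test compounds.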

[8] = NCI Yeast Anticancer Drug Screen. Data for the sgs1 mgt1 strain (AID 161);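 note: 0% = growth of cultures given vehicle only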; settings: S. cerevisiae sgs1 mgt1 strain, active compounds read high
Outline: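 Genetically altered yeast, compound exposure, growth inhibition relative to vehicle.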

[9] = NCI Yeast Anticancer Drug Screen. Data for the CLN2oe strain (AID 163);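 note: 0% = growth of vehicle-only control cultures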; settings: S. cerevisiae CLN2oe strain, active compounds read high
Outline: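 Strain altered in cell-cycle control, incubated with compound; growth compared to solvent-treated controls.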

[10] = NCI Yeast Anticancer Drug Screen. Data for the cln2 rad14 strain (AID 165);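 note: 0% = growth equal to vehicle treated cultures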; settings: S. cerevisiae cln2 rad14 strain, active compounds read high
Outline: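 The screen exposed genetically defined yeast (cln2 rad14) to test compounds and scored growth inhibition relative to vehicle-treated controls.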

[11] = NCI Yeast Anticancer Drug Screen. Data for the bub3 strain (AID 167); settings: S. cerevisiae bub3 mutant strain, active compounds read high
Outline: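 Readout: yeast growth inhibition, expressed relative to vehicle-only wells. The test organism is a mutant strain from a panel with lesions in DNA repair or checkpoint genes.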

[12] = NCI Yeast Anticancer Drug Screen. Data for the wt2 strain (AID 169);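 note: 0% = growth of vehicle-treated yeast cultures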; settings: S. cerevisiae wt2 strain growth inhibition, active compounds read high
Outline: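 Steps: yeast strain treated with compound; growth recorded; inhibition calculated relative to cultures given vehicle alone.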

[13] = NCI Yeast Anticancer Drug Screen. Data for the mlh1 strain (AID 171);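 note: 0% = growth of vehicle-treated control cultures of the same strain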; settings: S. cerevisiae mlh1 strain growth inhibition, active compounds read high
Outline: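 Yeast screen: mutant strain plus compound, growth scored against vehicle control wells.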

[14] = NCI Yeast Anticancer Drug Screen. Data for the sgs1 strain (AID 173);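 note: 0% = growth of vehicle-only control cultures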; settings: S. cerevisiae sgs1 mutant, active compounds read high
Outline: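 Inhibition of yeast growth served as the measure. The mutant strain was treated with each compound, and growth was normalised to cultures receiving vehicle alone.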

[15] = NCI Yeast Anticancer Drug Screen. Data for the mlh1 rad18 strain (AID 175); settings: S. cerevisiae mlh1 rad18 strain growth inhibition, active compounds read high
Outline: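 Compound-treated yeast growth, normalised to vehicle controls. Strain bears defined DNA repair mutations.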

[16] = NCI Yeast Anticancer Drug Screen. Data for the rad18 strain (AID 177); settings: S. cerevisiae rad18 mutant growth inhibition, active compounds read high
Outline: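 Inhibition values reflect reduced yeast growth compared with vehicle-treated controls, using a strain engineered with a DNA damage repair defect.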

[17] = at 5.0 µM (retest, dose inferred, filed as 0.5)
[18] = at 50.0 µM (retest, dose inferred, filed as 5.0)

NCCNc1ccc(NCCN)c2c1C(=O)c1c(O)ccc(O)c1C2=O
growth inhibition ([1]; at 1.2 µM): 24% | growth inhibition ([1]; at 3.7 µM): 83% (active) | growth inhibition ([1]; at 11.0 µM): 88% (active) | growth inhibition ([1]; at 33.0 µM): 85% (active) | growth inhibition ([1]; at 100.0 µM): 63% | growth inhibition ([2]; at 1.2 µM): 0% | growth inhibition ([2]; at 3.7 µM): 9% | growth inhibition ([2]; at 11.0 µM): 7% | growth inhibition ([2]; at 33.0 µM): 82% (active) | growth inhibition ([2]; at 100.0 µM): 76% (active) | growth inhibition ([3]; at 1.2 µM): 30% | growth inhibition ([3]; at 3.7 µM): 62% | growth inhibition ([3]; at 11.0 µM): 82% (active) | growth inhibition ([3]; at 33.0 µM): 87% (active) | growth inhibition ([3]; at 100.0 µM): 66% | growth inhibition ([4]; at 1.2 µM): -30% | growth inhibition ([4]; at 3.7 µM): -21% | growth inhibition ([4]; at 11.0 µM): -9% | growth inhibition ([4]; at 33.0 µM): 86% (active) | growth inhibition ([4]; at 100.0 µM): 66% | growth inhibition ([5]; at 1.2 µM): 20% | growth inhibition ([5]; at 3.7 µM): 78% (active) | growth inhibition [5, 17]: 73% (active) | growth inhibition ([5]; at 11.0 µM): 87% (active) | growth inhibition ([5]; at 33.0 µM): 85% (active) | growth inhibition [5, 18]: 84% (active) | growth inhibition ([5]; at 50.0 µM): 29.6% | growth inhibition ([5]; at 100.0 µM): 65% | growth inhibition ([6]; at 1.2 µM): -10% | growth inhibition ([6]; at 3.7 µM): 18% | growth inhibition [6, 17]: 14% | growth inhibition ([6]; at 11.0 µM): 13% | growth inhibition ([6]; at 33.0 µM): 87% (active) | growth inhibition [6, 18]: 84% (active) | growth inhibition ([6]; at 50.0 µM): 67.5% | growth inhibition ([6]; at 100.0 µM): 68% | growth inhibition ([7]; at 1.2 µM): -4% | growth inhibition ([7]; at 3.7 µM): 5% | growth inhibition ([7]; at 11.0 µM): 18% | growth inhibition ([7]; at 33.0 µM): 88% (active) | growth inhibition ([7]; at 100.0 µM): 68% | growth inhibition [8, 17]: 17% | growth inhibition [8, 18]: 77% (active) | growth inhibition ([8]; at 50.0 µM): 65% | growth inhibition ([9]; at 1.2 µM): 28% | growth inhibition ([9]; at 3.7 µM): 20% | growth inhibition ([9]; at 11.0 µM): 32% | growth inhibition ([9]; at 33.0 µM): 82% (active) | growth inhibition ([9]; at 100.0 µM): 52% | growth inhibition [10, 17]: 21% | growth inhibition [10, 18]: 77% (active) | growth inhibition ([10]; at 50.0 µM): 64.5% | growth inhibition ([11]; at 1.2 µM): 0% | growth inhibition ([11]; at 3.7 µM): 23% | growth inhibition [11, 17]: 11% | growth inhibition ([11]; at 11.0 µM): 5% | growth inhibition ([11]; at 33.0 µM): 85% (active) | growth inhibition [11, 18]: 70% (active) | growth inhibition ([11]; at 50.0 µM): 60% | growth inhibition ([11]; at 100.0 µM): 62% | growth inhibition ([12]; at 1.2 µM): -15% | growth inhibition ([12]; at 3.7 µM): 2% | growth inhibition ([12]; at 11.0 µM): 44% | growth inhibition ([12]; at 33.0 µM): 80% (active) | growth inhibition ([12]; at 100.0 µM): 52% | growth inhibition ([13]; at 1.2 µM): 2% | growth inhibition ([13]; at 3.7 µM): 20% | growth inhibition ([13]; at 11.0 µM): 20% | growth inhibition ([13]; at 33.0 µM): 86% (active) | growth inhibition ([13]; at 100.0 µM): 66% | growth inhibition ([14]; at 1.2 µM): 11% | growth inhibition ([14]; at 3.7 µM): 42% | growth inhibition ([14]; at 11.0 µM): 40% | growth inhibition ([14]; at 33.0 µM): 86% (active) | growth inhibition ([14]; at 100.0 µM): 63% | growth inhibition [15, 17]: 14% | growth inhibition [15, 18]: 82% (active) | growth inhibition ([15]; at 50.0 µM): 46% | growth inhibition ([16]; at 1.2 µM): 4% | growth inhibition ([16]; at 3.7 µM): 18% | growth inhibition ([16]; at 11.0 µM): 8% | growth inhibition ([16]; at 33.0 µM): 85% (active) | growth inhibition ([16]; at 100.0 µM): 61%

C[S+](C)C1(c2ccccc2)C(=O)c2ccccc2C1=O
growth inhibition ([1]; at 1.2 µM): 8% | growth inhibition ([1]; at 3.7 µM): 11% | growth inhibition ([1]; at 11.0 µM): 20% | growth inhibition ([1]; at 33.0 µM): 35% | growth inhibition ([1]; at 100.0 µM): 73% (active) | growth inhibition ([2]; at 1.2 µM): 1% | growth inhibition ([2]; at 3.7 µM): 2% | growth inhibition ([2]; at 11.0 µM): 1% | growth inhibition ([2]; at 33.0 µM): 3% | growth inhibition ([2]; at 100.0 µM): 12% | growth inhibition ([3]; at 1.2 µM): 1% | growth inhibition ([3]; at 3.7 µM): 3% | growth inhibition ([3]; at 11.0 µM): 9% | growth inhibition ([3]; at 33.0 µM): 36% | growth inhibition ([3]; at 100.0 µM): 72% (active) | growth inhibition ([4]; at 1.2 µM): 2% | growth inhibition ([4]; at 3.7 µM): 1% | growth inhibition ([4]; at 11.0 µM): 4% | growth inhibition ([4]; at 33.0 µM): 3% | growth inhibition ([4]; at 100.0 µM): 36% | growth inhibition ([5]; at 1.2 µM): 1% | growth inhibition ([5]; at 3.7 µM): 7% | growth inhibition [5, 17]: 7% | growth inhibition ([5]; at 11.0 µM): 18% | growth inhibition ([5]; at 33.0 µM): 42% | growth inhibition [5, 18]: 76% (active) | growth inhibition ([5]; at 50.0 µM): 77% (active) | growth inhibition ([5]; at 100.0 µM): 72% (active) | growth inhibition ([6]; at 1.2 µM): 3% | growth inhibition ([6]; at 3.7 µM): 0% | growth inhibition [6, 17]: -9% | growth inhibition ([6]; at 11.0 µM): 0% | growth inhibition ([6]; at 33.0 µM): 11% | growth inhibition [6, 18]: 1% | growth inhibition ([6]; at 50.0 µM): -11.7% | growth inhibition ([6]; at 100.0 µM): 30% | growth inhibition ([7]; at 1.2 µM): 1% | growth inhibition ([7]; at 3.7 µM): 0% | growth inhibition ([7]; at 11.0 µM): 2% | growth inhibition ([7]; at 33.0 µM): 6% | growth inhibition ([7]; at 100.0 µM): 22% | growth inhibition [8, 17]: 6% | growth inhibition [8, 18]: 6% | growth inhibition ([8]; at 50.0 µM): 1.35% | growth inhibition ([9]; at 1.2 µM): 1% | growth inhibition ([9]; at 3.7 µM): 2% | growth inhibition ([9]; at 11.0 µM): 8% | growth inhibition ([9]; at 33.0 µM): 13% | growth inhibition ([9]; at 100.0 µM): 26% | growth inhibition [10, 17]: 6% | growth inhibition [10, 18]: 10% | growth inhibition ([10]; at 50.0 µM): 9.8% | growth inhibition ([11]; at 1.2 µM): 1% | growth inhibition ([11]; at 3.7 µM): 2% | growth inhibition [11, 17]: -7% | growth inhibition ([11]; at 11.0 µM): 2% | growth inhibition ([11]; at 33.0 µM): 8% | growth inhibition [11, 18]: 10% | growth inhibition ([11]; at 50.0 µM): 35.9% | growth inhibition ([11]; at 100.0 µM): 30% | growth inhibition ([12]; at 1.2 µM): 2% | growth inhibition ([12]; at 3.7 µM): -1% | growth inhibition ([12]; at 11.0 µM): 0% | growth inhibition ([12]; at 33.0 µM): 6% | growth inhibition ([12]; at 100.0 µM): 32% | growth inhibition ([13]; at 1.2 µM): 1% | growth inhibition ([13]; at 3.7 µM): -1% | growth inhibition ([13]; at 11.0 µM): 0% | growth inhibition ([13]; at 33.0 µM): 7% | growth inhibition ([13]; at 100.0 µM): 30% | growth inhibition ([14]; at 1.2 µM): -1% | growth inhibition ([14]; at 3.7 µM): -2% | growth inhibition ([14]; at 11.0 µM): -1% | growth inhibition ([14]; at 33.0 µM): 16% | growth inhibition ([14]; at 100.0 µM): 52% | growth inhibition [15, 17]: 10% | growth inhibition [15, 18]: 10% | growth inhibition ([15]; at 50.0 µM): 27.9%
